Results filed as inconclusive are left out. Where a call stands in place of a potency, no number is given. Active and inactive are the calls of the source. The call rests on the fitted dose curve; in most records, active means well fitted inhibition curve with a large enough effect; inconclusive means small, poorly fitted or top-dose-only effect; inactive means no such curve, though single readings can be large or run the other way.
Assay: Confirmatory fluorescence-based thiol-reactive (MSTI) qHTS assay for identification of artifact compounds
Settings: MSTI thiol-reactivity probe, 1 h; series mostly up to 39.2 µM
Summary of the method: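 Thiol reactivity read as MSTI fluorescence (Ex/Em 525/598 nm) after 1 h at room temperature in PBS pH 7.4 with 2% DMSO, MSTI 4 uM. Data normalised to Acetyl-MSTI and MSTI control wells, 4-parameter Hill fit.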
Potency means the concentration at half of the fitted maximal effect.

Which Potency does the source give for `COc1ccc(C2C(C(=O)Nc3ccccc3)=C(C)Nc3c(C(=O)Nc4ccccc4)cnn32)cc1` (stereo not drawn) here?
The Potency was “inactive”.

For `O=C1CCCC2=C1C(c1[nH]ncc1Cl)NC(=NCCc1ccccc1)N2` (stereo not drawn), which Potency is on record?
Its Potency is “inactive”.

For `Cc1ccc(OCc2nc3ccccc3n2Cc2ccccc2Cl)cc1`, which Potency is on record?
Its Potency is “inactive”.

For `COc1ccccc1Cc1nc2ccccc2nc1SCC(=O)Nc1c(C)cccc1C`, which Potency is on record?
Its Potency is “inactive”.

Which Potency does the source give for `CC(C)(C)C(=O)NC1(C(F)(F)F)C(=O)Nc2c1c(=O)[nH]c(=O)n2-c1ccccc1` (stereo not drawn) here?
Its Potency is “inactive”.

Which Potency does the source give for `COCCn1c(=N)c(C(=O)NC2CCCC2)cc2c(=O)n3cc(C)ccc3nc21` here?
Its Potency is “inactive”.

For `O=C(NCCc1ccccc1)C1CCC(CNS(=O)(=O)c2ccccc2)CC1` (stereo not drawn), which Potency is on record?
Its Potency is “inactive”.

For `Cc1ccccc1C(=O)Nc1cc(C)c(O)c(-c2nc3ccccc3o2)c1`, which Potency is on record?
Its Potency is “inactive”.

With `CCCS(=O)(=O)N1CC(=O)N(c2ccc(C)cc2)C(C)(C(=O)NC2CCCCCC2)C1` (stereo not drawn) as the compound, how does the Potency read?
The Potency was “inactive”.

With `Ic1ccc(Nc2nc(NCCN3CCOCC3)nc(N3CCOCC3)n2)cc1` as the compound, how does the Potency read?
Its Potency is “inactive”.

With `O=C1CCC(=O)N1CO` as the compound, how does the Potency read?
Its Potency is “inactive”.

For `COc1ccc(NC(=O)N2CCc3c(sc4c3CCCC4)C2c2ccccc2OC)cc1` (stereo not drawn), which Potency is on record?
The Potency was “inactive”.

For `CCN(CC)c1ccc(-c2nc(-c3ccccn3)no2)cc1[N+](=O)[O-]`, which Potency is on record?
Its Potency is “inactive”.

With `Cc1ccc(NC(=O)NCC2CCN(Cc3cccc(Cl)c3)CC2)cc1Cl` as the compound, how does the Potency read?
The Potency was “inactive”.

With `O=S1(=O)N=C(Oc2ccc(Br)cc2)c2ccccc21` as the compound, how does the Potency read?
The Potency was “inactive”.

For `CC(C)=CCC/C(C)=C/C=O`, which Potency is on record?
The Potency was “inactive”.

With `COc1ccc(NC(=O)CSc2nc(-c3ccccc3)nc3c2Cc2c(CO)cnc(C)c2O3)cc1Cl` as the compound, how does the Potency read?
The Potency was “inactive”.

Which Potency does the source give for `O=C(Nc1nc(-c2ccccc2)cs1)c1ccccc1[N+](=O)[O-]` here?
The Potency was 2.44 µM (active).
